# Screens: PubChem BioAssay, National Center for Advancing Translational Sciences (NCATS)
# The list is not random: actives were taken first. Their share in the collection is about 12%.
# Pf growth 96h: inhibits malaria parasite growth, 96 h. P. falciparum luciferase reporter growth, 96 h. Potency, µM (titrated, usually from 28.7 µM), inactives show at the top dose activity change, negative = inhibition, usual class: inhibitors. hit rate 6.9% among 320,000. AID 504834; also: % is scaled to controls: 0 for no effect and ±100 for the full control effect
#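 Compounds incubated with erythrocytes infected by luciferase-expressing P. falciparum (2% hematocrit, 0.05% parasitemia final) for 96 hours, 37 C in 5% CO2. Growth inhibition scored as decreased luciferase luminescence.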
# HCV inh: inhibitors of hepatitis C virus infection; Huh7.5.1 HCVcc-Cre infection, luciferase reporter, 44 h; Potency, µM (titrated, usually from 41.8 µM), inactives show top-dose activity change, negative = inhibition, hits mostly inhibitors; hit rate 3.4% among 340,000; AID 651820; also: % is scaled to controls: 0 for no effect and ±100 for the full control effect
#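 A cell-based infection assay in which seeded cells (1,000 per well) receive test compound after 4 h, are inoculated with HCVcc-Cre at approximately 0.5 moi, and are incubated 44 h before luminescence detection.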
# NS1 inh: inhibitors of influenza NS1 protein function | Potency, µM (top dose mostly 46.1 µM), inactives show top-dose activity, positive = more growth | hit rate 0.4% among 270,000 | AID 2326; calls by dose curve; also: actives are rising curves; nearly all actives have a fitted effect of over 50% in size
#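 Compounds were scored for reversing the slow growth caused by influenza A NS1 in S. cerevisiae, measured by optical density at 600 nm. Assay medium contained 2% galactose at pH 6.0; NS1-free yeast of the same strain were the positive control.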
# Pf growth 48h: P. falciparum growth inhibition at 48 hours (one generation); P. falciparum luciferase growth in erythrocytes, 48 h; Potency, µM (doses to about 28.7 µM), without a hit: at the highest dose activity change, negative = inhibition, hits mostly inhibitors; hit rate 5.9% among 310,000; also: % is scaled to controls: 0 for no effect and ±100 for the full control effect
#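 Erythrocytes infected with P. falciparum carrying an integrated firefly luciferase reporter (2% hematocrit, 0.1% parasitemia final) were exposed to compounds in RPMI 1640 with 0.5% Albumax at 37 C, 5% CO2. Growth inhibition was scored as reduced luminescence.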
# SARS PLP yeast: blocks SARS-CoV papain-like protease in a yeast assay; S. cerevisiae expressing SARS-CoV PLpro, growth rescue; Potency, µM (top dose mostly 32.9 µM), without a hit: at the top dose activity, positive = growth rescue, actives largely listed as activators; hit rate 0.19% among 330,000; calls by dose curve; also: 0% is about no effect; nearly all actives have a fitted effect of over 55% in size
# AMA1 RON2 block: disrupts binding of P. falciparum AMA1 to RON2; Potency, µM (titrated, usually from 58.2 µM), inactives show top-dose activity change, negative = inhibition, most hits filed as inhibitors; hit rate 0.2% among 360,000; AlphaScreen AMA1-biotinylated RON2 peptide binding; AID 720542;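 also: 0% = vehicle wells and -100% = peptide control; nearly all actives have a fitted effect of over 45% in size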
#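 AMA1 (3D7) with his tag at 25 nM final met compounds first, then biotinylated RON2 peptide at 25 nM; detection used donor plus acceptor beads, 10 µg/mL apiece, read by AlphaScreen after 30 min at room temperature.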
# * hit, by the source's call; ? = inconclusive; . = not tested or not shown; [ ] = another dose, or the depositor's remark. Unless noted, calls follow the shape of the dose curve; as a rule, active = well fitted curve in the direction sought with a large enough effect; inconclusive = small, poorly fitted or top-dose-only effect, or another doubt; inactive = no such curve, though single readings can be large; an effect the other way counts as inactive or inconclusive. Potency is read from the fitted curve at half-maximal effect.
SMILES,Pf growth 96h,HCV inh,NS1 inh,Pf growth 48h,SARS PLP yeast,AMA1 RON2 block
O=C(N/N=C/C=C/c1ccc2c(c1)OCO2)C(O)c1ccccc1 (configuration not stated),24.6%,-3.9%,2.8%,1.9%,0.4%,22.5%
CN(c1ccccc1)S(=O)(=O)c1cccc(NC(=O)CCNC(=O)c2ccc([N+](=O)[O-])cc2)c1,.,11.2µM*,.,.,12.9%,-12.9%
COc1ccc(N2CCn3c2nc2c3c(=O)n(CCCc3ccccc3)c(=O)n2C)c(OC)c1,?,14.1µM*,-10.7%,?,-7.1%,12.1%
CC(=O)Nc1sc2c(c1C(c1ccccn1)N1CCCC1)CCCC2 (configuration not stated),10.4µM*,13.4%,.,9.28µM*,-3.9%,65.9%
COc1cc(C(=O)Nc2ccc3c(c2)OCCO3)ccc1OC(C)C,?,12.6µM*,-13.3%,99.3%,-7.4%,2.5%
COC(=O)CNC(c1ccccc1)c1cc(C)ccc1NC(=O)CNC(=O)OCc1ccccc1 (configuration not stated),.,-5.4%,-25.5%,13.1µM*,-5.4%,5.9%
O=C(c1ccc2nc(Cc3ccccc3F)oc2c1)N1CC[C@H](O)C1,-25.1%,3.7%,-4.0%,37.4%,11.0%,-5.8%
O=C(CCc1nnc(CCc2c[nH]c3ccccc23)o1)NC1CCC1,-14.1%,-15.6%,-4.2%,6.3%,-0.4%,29.2%
CCOC(=O)c1c(-c2ccc(-c3ccccc3)cc2)csc1NC(=O)CCN1CCOCC1,4.65µM*,?,-24.2%,?,-87.7%,-6.8%[11.6 µM]
Clc1cccc(Cl)c1CNc1ccc(N2CCCC2)cc1,19.6%,?,6.2%,?,-0.6%,?
Cc1ccc2nc(-c3cccnc3)c(NC3CCCCC3)n2c1,-8.2%,1.2%,6.3%,?,-12.3%,-3.4%
O=S1(=O)N[C@@H](Cc2ccccc2)COc2cc(Br)ccc21,.,?,.,.,1.6%,-4.6%
COc1cccc(C(=O)N2[C@H](COCc3ccccc3)C=CS2(=O)=O)c1,.,.,.,.,.,-1.3%
Cc1cc(N2CCOCC2)nc2ccc(NC(=O)CCC(=O)N3CCCCC3)cc12,0.0%,-26.4%,-3.5%,0.0%,0.0%,-12.0%
CC(=O)Oc1ccc(-c2csc(Nc3ccccn3)n2)cc1,.,.,.,.,.,2.6%
O=C(CSc1ncnc2sc3c(c12)CCCCC3)NCc1ccco1,.,11.2µM*,-7.5%,-1.1%,-11.8%,-14.7%
N#CC1(c2ccccc2)CCN(C2CC(=O)N(c3cccc(F)c3)C2=O)CC1 (configuration not stated),8.28µM*,19.8%,-5.6%,105.4%,-5.4%,10.0%
CCCc1c(O)nc(SCCN(CC)CC)[nH]c1=O,.,-3.3%,11.0%,-7.9%,-2.1%,-10.5%
O=C(NC(=S)N1CCCCCC1)c1ccc(Cl)cc1Cl,9.28µM*,-2.7%,-5.1%,?,-2.4%,81.9%
CC(C)OC(=O)c1c(NC(=O)Cn2cnc([N+](=O)[O-])n2)sc2c1CCCC2,7.38µM*,?,12.5%,?,-0.6%,-4.1%
CC(C)Oc1ccc(C(CC(=O)O)NC(=O)Cc2ccccc2)cc1 (configuration not stated),6.2%,-14.5%,-3.3%,-12.2%,-0.3%,0.0%
CCCN(CCC)CC(O)Cn1cc(/C=C/C(=O)c2cccs2)c2ccccc21 (configuration not stated),2.4%,?,4.6%,7.38µM*,-7.6%,7.2%
Cc1cccc(C(=O)OC2CCOC2=O)c1C (configuration not stated),44.9%,23.2%,8.8%,40.7%,3.3%,30.1%
C=CCn1c(N)c(C(=O)OC(C)(C)C)c2nc3ccccc3nc21,.,-26.4%,-53.7%,.,-10.4%,-0.6%
CN=C1SC(CC(=O)Nc2ccccc2F)C(=O)N1/N=C/c1ccc(O)c(OC)c1 (configuration not stated),-23.2%[5.75 µM],?,.,-18.4%,-0.1%,-2.2%
SMILES,Pf growth 96h,HCV inh,NS1 inh,Pf growth 48h,SARS PLP yeast,AMA1 RON2 block
CCc1cc(C(=O)N(CCCOC)c2c(N)n(Cc3ccccc3)c(=O)[nH]c2=O)sc1C,0.8%,?,.,?,.,-3.4%
C=CCNC(=S)N/N=C/c1cn(C)c2ccccc12,?,35.5µM*,?,8.28µM*,13.3%,30.5%
CCOC(=O)c1csc(NC(=O)c2ccccc2)n1,166.6%,?,-6.7%,.,2.2%,-3.9%
COc1cc2sc(-c3ccccc3OC)c(-c3ccc(OCCN4CCCCC4)cc3)c2cc1OC,.,11.2µM*,.,.,-2.3%,?
Cc1cccc(N(Cc2ccccc2)C(=O)c2cc(S(=O)(=O)N3CCOCC3)ccc2Cl)c1,?,?,.,11.7µM*,3.5%,-16.1%
COc1cc(C2NC(=O)NC(C)=C2[N+](=O)[O-])cc(OC)c1OC (configuration not stated),1.1%,14.2%,3.2%,9.5%,0.6%,-10.6%
O=C(CC(c1ccccc1)c1ccccc1)Nc1ncn[nH]1,5.6%,9.8%,2.6%,-0.2%,-7.3%,-5.6%
O=c1cc(CSc2ccccc2)[nH]c2ccccc12,27.8%,?,2.3%,10.4µM*,0.1%,-4.1%
CC(C)(C)c1ccc(Oc2ccc(N)cn2)cc1,?,3.98µM*,-2.3%,-20.1%,-1.2%,-6.2%
CCOCCCNC(=O)C(NC(=O)Cc1c[nH]c2ccccc12)c1ccccc1 (configuration not stated),5.4%,-6.7%,.,-5.6%,-2.9%,-1.5%
CC(NC(c1ccccc1)c1ccccc1)C(=O)N1CCCc2ccccc21 (configuration not stated),10.4µM*,-9.9%,-47.2%,10.4µM*,-22.0%,-14.5%[2.32 µM]
COc1ccc(NC(=O)CSc2nnc(NC(=O)C3CCC3)s2)cc1,16.4%,-10.4%,26.2%,6.0%,.,9.6%
FC(F)(F)c1cc(-c2ccc3c(c2)OCO3)nc(NCc2ccco2)n1,3.2%,6.31µM*,5.6%,17.3%,-5.6%,6.2%
COCCNC(=S)N/N=C1\CC(C)CC(C)(C)C1 (configuration not stated),4.65µM*,9.3%,.,?,-0.2%,16.0%
Cc1ccccc1CN1CCN(c2ccc(S(=O)(=O)N3CCCC3)cn2)CC1,?,?,.,?,1.1%,7.3%[11.6 µM]
Cc1ccc(OCCN2CCN(C(=O)CCC(=O)Nc3nnc(C(C)C)s3)CC2)cc1,2.94µM*,?,-17.3%,10.4µM*,12.5%,-4.3%
COc1cccc(CNc2nc3ccccc3n2C(C)C)c1O,?,?,-2.1%,?,-0.1%,11.6%
Cc1cc(-c2nn(-c3ccccc3F)cc2CN2CCC(C(N)=O)CC2)c(C)s1,8.28µM*,6.8%,-0.8%,-1.8%,-0.2%,-7.2%
O=C(Nc1ccccc1C(=O)N1CCCC1)c1ccc(Cl)cc1Cl,11.7µM*,-5.0%,5.6%,17.9%,-1.2%,-14.6%
